Screening results deposited in PubChem BioAssay by Pan Lab, Icahn School of Medicine at Mount Sinai.
RBX1-CUL1 inh: inhibitors of human ROC1-CUL1 ubiquitin ligase activity. E3 ubiquitin-protein ligase RBX1 (Homo sapiens) + Cullin-1 (Homo sapiens), P62877+Q13616. in vitro K48 di-Ub FRET, acceptor:donor ratio, 45 min. inhibition, % at 10 µM. 140,000 tested, 0.6% active; in the data active = inhibition above about 25%
Active calls of the source: *. The sample as a whole holds a higher share of hits than the screen did.

SMILES	RBX1-CUL1 inh
CCCC(C(=O)O)N1C(=O)/C(=C/C(C)=C/c2ccccc2)SC1=S (stereo not given)	28.7*
COCc1c(C(=O)O)nnn1-c1ccc(Cl)cc1	3.3
Cc1ccc(C(=O)Nc2cccc3ccccc23)cc1C	5.8
Cc1cc(C(F)(F)F)n2nc(N)c(N=Nc3cccc(C(F)(F)F)c3)c2n1	11.0
N#CC1C(=N)Oc2n[nH]c(-c3ccc(-c4ccccc4)cc3)c2C1c1ccccc1F (stereo not given)	5.7
Cc1ccccc1NC(=O)CN1C(=O)S/C(=C\c2cccn2-c2cccc(C(=O)O)c2)C1=O	51.2*
O=S(=O)(c1ccc(C23CC4CC(CC(C4)C2)C3)cc1)N1CCOCC1	1.8
COC(=O)c1cccc(-c2ccc(/C=C3/C(=O)NN(c4ccc(Br)cc4)C3=O)o2)c1	-3.6
Cc1nnc(N2C(=O)C(=O)C(C(=O)c3cc4ccccc4o3)C2c2ccc(Cl)c(Cl)c2)s1 (stereo not given)	-8.7
Cc1cc(C)n(CN2CCCC2=O)n1	-4.5
CCOc1cc(/C=C2/C(=O)NN(c3ccc(C(=O)OC)cc3)C2=O)cc(Br)c1OC(C)=O	18.8
CC(C)C(CO)NC(=O)C1(N2CCCCC2)Cc2ccccc2C1 (stereo not given)	3.0
COc1cccc(N2CC(NC(=O)/C=C\c3ccc(OC)c(OC)c3)CC2=O)c1 (stereo not given)	-12.7
Cc1ccc(NC(=O)/C=C/c2ccc(C)o2)c(C)c1	0.1
CC1=NN(c2ccc(S(N)(=O)=O)cc2)C(=O)/C1=C\c1ccc(N(C)C)c(Br)c1	68.0*
COc1ccccc1C1C2=C(N=c3s/c(=C/c4cccc(OCC(=O)O)c4)c(=O)n31)c1ccccc1CC2 (stereo not given)	30.3*
Brc1ccc(-c2cn3ccncc3n2)cc1	29.1*
CC1=NN(C(C)C)c2nc3c(c(=O)n(C)c(=O)n3C)n2C1C (stereo not given)	10.3
CC1(C)OC(=O)C(=Cc2ccc(Nc3cc(C(F)(F)F)cc(C(F)(F)F)c3)o2)C(=O)O1	87.9*
Cc1cccc(-c2nnc(SCC(=O)OC3CCCCC3)n2-c2ccccc2)c1	-6.1
CCOC(=O)NC(=O)C(C=Nc1ccc(CCc2ccc(N=CC(C(C)=O)C(=O)NC(=O)OCC)cc2)cc1)C(C)=O (stereo not given)	3.2
Cc1[nH]n(-c2ccccc2)c(=O)c1C(C[N+](=O)[O-])c1ccc(Cl)cc1 (stereo not given)	1.8
CNCc1cn(C2CCN(C(=O)c3ccc4ncccc4c3)CC2)nn1	7.5
CCN(CC1CCN(C2CCN(C)CC2)CC1)C(=O)c1ccc(C=O)cc1	2.2
Cc1ccc(N2C(=O)/C(=C/c3ccc(-c4ccccc4)o3)C(=O)NC2=S)cc1Cl	-2.4
SMILES	RBX1-CUL1 inh
COc1ccc(C(=O)Nc2ccc(-c3noc(-c4ccc(F)cc4)n3)cc2)cc1	-1.5
Cc1ccc(NC(=O)c2c(N)sc3c2CCCCC3)c(C)c1	65.1*
O=C(O)c1ccc(CNCCc2ccccc2)cc1	-1.9
COc1cccc(C2SCCCS2)c1O	8.2
O=C(CSc1nc(-c2ccc(F)cc2)nc2c1Cc1ccccc1O2)Nc1cccc(C(=O)O)c1	25.2*
Cc1ccc(/C=C2\C(=O)Nc3ccc(Br)cc32)cc1C	1.3
Cc1cccc(-n2c(C)c(C)n3c4c(=O)n(C)c(=O)n(C)c4nc23)c1	25.6*
Cc1ccc(N2NC(=O)/C(=C/c3ccc(F)cc3)C2=O)cc1Cl	50.5*
CCOC(=O)C1=C(C)N=c2s/c(=C\c3cc4c(cc3Br)OCO4)c(=O)n2C1c1ccc(Cl)cc1 (stereo not given)	-3.0
COc1ccc2c(c1)C(O)(C(F)(F)F)C(=O)O2 (stereo not given)	-2.8
CCSc1nnc(NC(=O)C(C)C)s1	-0.1
C=CCc1cc(/C=c2/sc3n(c2=O)C(c2cccc(OC)c2OCC)C(C(=O)OCC)=C(C)N=3)cc(OC)c1O (stereo not given)	-11.0
O=C(O)c1cc(S(=O)(=O)O)cc(Nc2c3ccccc3nc3ccccc23)c1O	-7.5
COc1ccc(/C=N/NC(=O)CSc2nnc(CNc3cccc4ccccc34)n2-c2ccccc2)cc1	10.4
O=CC12C3C4C(C5C1C3C5(Br)C41OCCO1)C21OCCO1 (stereo not given)	2.9
COC(=O)c1cccc(-n2c(C)cc(/C=C3\SC(=O)N(Cc4ccc(F)cc4)C3=O)c2C)c1	-1.6
Cc1ccc(-n2nc(C)c(C=C3C(=O)NC(=S)NC3=O)c2C)cc1	-0.3
O=S(=O)(c1ccccc1)c1nc(Cl)ns1	7.5
COc1cc(CC2=NC(=O)N(CC(=O)Nc3ccc(C)cc3)C2=O)cc(Cl)c1OCc1cccc(C(=O)O)c1	45.3*
CC(C)COc1ccccc1NC(=O)c1ccc(Br)o1	9.9
Cc1cc2c(=O)n(-c3ccccc3)c(=S)[nH]c2s1	-1.2
Oc1ccc(NCc2ccc(OCc3ccccc3)cc2)cc1	1.1
Cc1nn(C)cc1/C=C1\SC(=S)NC1=O	-1.9
CC(C)c1ccc2c(c1)C(N1CCN(CCOc3ccc(F)cc3)CC1)Cc1ccc(F)cc1S2 (stereo not given)	1.7
Cc1cccc(N2C(=O)/C(=C/c3cccn3-c3cccc(C(=O)O)c3)C(=O)NC2=S)c1	14.9
SMILES	RBX1-CUL1 inh
COc1ccc(C2=NN3C(C2)c2ccccc2OC3c2ccc(F)cc2)cc1 (stereo not given)	6.5
CCOC(=O)c1[nH]ncc1CN1CCCC(N2CCN(c3ccccc3F)CC2)C1 (stereo not given)	3.0
CCOC(=O)N1N(C(=O)OCC)C2(c3ccccc3)OC1(c1ccccc1)c1ccccc12	-3.8
CC1=NN(c2ccccc2)C(=O)C1C(c1ccc(Cl)cc1)C1C(=O)N(c2ccccc2)N=C1C (stereo not given)	61.1*
CC(C)(C)c1ccc(N)c([N+](=O)[O-])c1	0.6
O=C(O)c1cccnc1SCc1c(F)c(F)c(F)c(F)c1F	12.6
Cc1ccc2c(C)c(C(=O)N3CCC(c4cc(=O)[nH]cn4)CC3)oc2c1	8.7
O=C(O)CCC(C(=O)O)N1C(=O)/C(=C/c2cccc(Br)c2)SC1=S (stereo not given)	-3.1
CC(C(=O)O)C1CCC2(CO)CCC3(C)C(CCC4C5(C)CCC(O)C(C)(C)C5CCC43C)C12 (stereo not given)	-3.5
O=C(O)c1nn(-c2ccccc2)c(-c2ccccc2)c1C(=O)c1ccccc1	-5.1
CCCN1CCN(C(=O)Nc2ccccc2OCC)CC1	7.2
Cc1cccc(N2C(=O)/C(=C/c3cc(C)n(-c4sc5c(c4C(=O)Nc4ccccc4)CCCC5)c3C)C(=O)NC2=S)c1	4.4
COC(=O)c1cc(O)c2c(c1)Oc1nc3ccccc3nc1O2	-7.6
NC(=O)CSCCN1CCCCC1	0.4
O=C1NC(=S)N(c2cccc(F)c2)C(=O)/C1=C/c1ccc(Sc2ccc(Cl)cc2)o1	0.3
CC1ON(c2ccc(Cl)cc2)C(=O)NC1=O (stereo not given)	9.3
O=C(COC(=O)c1ccc(NC(=O)c2ccc(Cl)cc2)cc1)c1cccc([N+](=O)[O-])c1	2.1
O=S(=O)(Nc1nccs1)c1ccc(N=Cc2cccc(Cl)c2Cl)cc1	-3.2
CC(C(=O)OCC(=O)c1ccc(-c2ccccc2)cc1)N1C(=O)c2c(Cl)c(Cl)c(Cl)c(Cl)c2C1=O (stereo not given)	3.8
COc1cc2c(c(O)c1OC)C(=O)C(=O)CC=C2	32.5*
O=[N+]([O-])c1ccc2nc(-c3ccc(Br)cc3)cn2c1	5.4
